DUSP3 inh – blocks human VHR1 dual specificity phosphatase | recombinant VHR phosphatase, pNPP absorbance | inhibition, % at 13.3 µM | 290,000 compounds, 0.52% hits | AID 1654; in the data active = inhibition above about 50%
Target sequence (P51452 whole entry, looked up): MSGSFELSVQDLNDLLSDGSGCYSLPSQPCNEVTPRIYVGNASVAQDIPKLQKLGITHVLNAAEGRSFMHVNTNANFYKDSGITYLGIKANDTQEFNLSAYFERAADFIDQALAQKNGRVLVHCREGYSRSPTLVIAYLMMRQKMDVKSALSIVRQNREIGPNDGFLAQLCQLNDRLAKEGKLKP
Anthrax LF inh2 – anthrax lethal factor protease inhibition; inhibition, % at 10 µM; multiplex microsphere protease cleavage assay, LF; 360,000 compounds, 0.12% hits; P15917; note: plate controls were buffer without enzyme for full effect and enzyme alone for no effect
BoNT-F LC inh – BoNT F light chain protease inhibition. inhibition, % at 10 µM. 360,000 compounds, 0.22% hits. Multiplex microsphere protease cleavage assay, flow cytometry; in the data active = inhibition above about 35%, passing the limit was not always enough; inconclusive = no clear call, values can overlap the other calls; note: plate controls were buffer without enzyme for full effect and enzyme alone for no effect
Autofluor counter – compound fluorescence in toxin protease inhibitor counterscreen; compound autofluorescence counterscreen, microsphere flow cytometry; hits give high values; fluorescence intensity (no concentration beside the values); 360,000 compounds, 3.1% hits; in the data active = fluorescence intensity above about 16000; inconclusive = no clear call, values can overlap the other calls
SARS 3CLpro inh – SARS-CoV 3CLpro protease inhibition; P0C6X7; recombinant SARS-CoV 3CLpro, quenched FRET peptide cleavage; inhibition, % at 6 µM; 290,000 compounds, 0.14% hits; in the data active = inhibition above about 12%
BoNT A protease – inhibitors of Botulinum neurotoxin A light chain protease. 360,000 compounds, 0.17% hits. multiplex microsphere protease substrate cleavage, flow cytometry. inhibition, % at 10 µM; note: plate controls were buffer without enzyme for full effect and enzyme alone for no effect
Starred values were filed as active, the others as inactive. Rows were chosen to be rich in hits. Some 3.9% of all compounds tested hit in one or more screens of this group. Cut-off read from the data, not from the text of the source, unless noted: active = inhibition above about 30%; inconclusive = no clear call, values can overlap the other calls; inactive = below that.

Screening CCCCn1nnnc1C(c1ccccc1)N1CCN(c2ncc(C(F)(F)F)cc2Cl)CC1 (stereo not drawn) returned Anthrax LF inh2 -7, BoNT-F LC inh -3, Autofluor counter 5600 and BoNT A protease 0.
CC(C)[C@H](NC(=O)c1cccc(S(=O)(=O)N2CCCC2)c1)c1nc2ccccc2[nH]1 was read as DUSP3 inh 20, Anthrax LF inh2 -3, BoNT-F LC inh -4, Autofluor counter 2380, SARS 3CLpro inh 1 and BoNT A protease -1.
Cn1c(=O)c2c(-c3ccccc3)n(-c3cc([N+](=O)[O-])ccc3O)cc2n(C)c1=O was read as Anthrax LF inh2 0, BoNT-F LC inh -6, Autofluor counter 2879 and BoNT A protease 0.
`O=C(Nc1cc(-c2nc3ncccc3o2)ccc1Cl)c1ccc([N+](=O)[O-])o1` gave DUSP3 inh 7, Anthrax LF inh2 3, BoNT-F LC inh -18, Autofluor counter 3738, SARS 3CLpro inh -7 and BoNT A protease -1.
`Cc1ccc(S(=O)(=O)N(CC(=O)N2CCN(c3ccc(F)cc3)CC2)C2CCCCC2)cc1` gave DUSP3 inh 23, Anthrax LF inh2 1, BoNT-F LC inh -7, Autofluor counter 23859*, SARS 3CLpro inh 3 and BoNT A protease -1.
For CC(C)(Oc1ccc(Cl)cc1)C(=O)NCc1ccncc1 the results were DUSP3 inh -1, Anthrax LF inh2 -4, BoNT-F LC inh -1, Autofluor counter 20771*, SARS 3CLpro inh 0 and BoNT A protease 0.
Screening COc1ccc(CN2CCN(c3ccccn3)CC2)c(OC)c1 returned DUSP3 inh 11, Anthrax LF inh2 -2, BoNT-F LC inh -12, Autofluor counter 5796, SARS 3CLpro inh 0 and BoNT A protease -1.
For CCCc1c(O)nc(SCCN(CC)CC)n(C(=O)c2ccccc2)c1=O the results were DUSP3 inh 18, Anthrax LF inh2 0, BoNT-F LC inh -5, Autofluor counter 23987*, SARS 3CLpro inh -5 and BoNT A protease -3.
Screening O=c1[nH]c(O)c(C=NC2CCCCC2)c(=O)[nH]1 returned DUSP3 inh -1, Anthrax LF inh2 37*, BoNT-F LC inh inconclusive, Autofluor counter 3857, SARS 3CLpro inh 5 and BoNT A protease -12.
CC(=O)c1cccc(NC(=O)CN2C(=O)NC(C)(c3ccc4c(c3)OCCCO4)C2=O)c1 (stereo not drawn) was read as Anthrax LF inh2 2, BoNT-F LC inh -2, Autofluor counter 6302 and BoNT A protease 2.
Screening Cc1cc(/C=C2/SC(=S)N(c3cccc(Cl)c3)C2=O)c(C)n1-c1cccnc1 returned Anthrax LF inh2 51*, BoNT-F LC inh 74*, Autofluor counter 8722, SARS 3CLpro inh -3 and BoNT A protease 60*.
Screening COc1ccc(NC(=O)Cc2ccc(Cl)cc2)cc1NC(=O)c1ccco1 returned DUSP3 inh 16, Anthrax LF inh2 -9, BoNT-F LC inh 2, Autofluor counter 21196*, SARS 3CLpro inh 5 and BoNT A protease inconclusive.
`CC(C)(C)NC(=O)C12CCC(C)(c3nc4ccccc4nc31)C2(C)C` (stereo not drawn) gave DUSP3 inh 15, Anthrax LF inh2 -1, BoNT-F LC inh 3, Autofluor counter 22617*, SARS 3CLpro inh 5 and BoNT A protease 3.
`CC(C)CCn1nnnc1CN1CCN(C(=O)c2ccco2)CC1` gave DUSP3 inh 17, Anthrax LF inh2 -1, BoNT-F LC inh 3, Autofluor counter 5275, SARS 3CLpro inh -3 and BoNT A protease -1.
`CCCNC(=O)Cn1c(=O)/c(=C/c2ccc(-c3ccc([N+](=O)[O-])cc3)o2)s/c1=C\C(=O)C(C)(C)C` gave Anthrax LF inh2 33*, BoNT-F LC inh 22, Autofluor counter 6201 and BoNT A protease 32*.
For Cn1c(=O)c2c(nc(SCCN3CCOCC3)n2Cc2ccccc2Cl)n(C)c1=O the results were DUSP3 inh 18, Anthrax LF inh2 -5, BoNT-F LC inh -2, Autofluor counter 5471, SARS 3CLpro inh -3 and BoNT A protease 0.
CC1CC1C(=O)N1CCN(S(=O)(=O)c2cc(C(F)(F)F)cc(C(F)(F)F)c2)CC1 (stereo not drawn) was read as Anthrax LF inh2 -4, BoNT-F LC inh -4, Autofluor counter 8156 and BoNT A protease 2.

High-throughput results: PubChem, several laboratories
